Data as given in PubChem BioAssay (NCI).
The panel holds about 83,000 compounds, 20% with a hit somewhere; the sample as a whole holds those more often.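 Interpretation: 100, growth as untreated; towards 0, rising growth inhibition; 0, no net growth; 0 to -100, cell death. Compounds scoring below 10 were considered active.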 The source made the active and inactive calls.

Legend:
Assay in all cases: NCI-60 one-dose screen, 48 h (100 = growth as untreated, 0 = no growth, -100 = all killed)
Conditions in all cases: 10 µM unless noted
[1] = system: HCT-15 colon
[2] = system: HT29 colon
[3] = system: SNB-75 CNS
[4] = system: SNB-19 CNS
[5] = system: U251 CNS
[6] = system: PC-3 prostate
[7] = system: SK-MEL-5 melanoma
[8] = system: UACC-62 melanoma
[9] = system: LOX IMVI melanoma
[10] = system: SK-MEL-28 melanoma

Measured: growth

Nc1ccc2c(c1Br)Cc1ccccc1-2
inactive: [1] 69.9% | [2] 111% | [3] 87.7% | [4] 98.9% | [5] 93.6% | [6] 83.4% | [7] 107% | [8] 91% | [9] 90.5% | [10] 121%

O=C(Nc1ccccc1OC(=O)c1ccccc1)c1ccccc1
inactive: [1] 88.5% | [2] 51.9% | [3] 101% | [4] 87.4% | [5] 47% | [6] 88.5% | [7] 97.4% | [8] 82.6% | [9] 60.1% | [10] 118%

C[C@H](C(=O)N[C@@H](Cc1ccc(-c2ccccc2)cc1)C(=O)NC1CC(C)(C)NC(C)(C)C1)c1ccc(-c2ccccc2)c(F)c1
inactive: [3] 13.3%
active: [1] -75% | [2] -61.2% | [4] -6.87% | [5] -71% | [6] -65.5% | [7] -93.1% | [8] -43.9% | [9] -85.3% | [10] -77.7%

Cc1sc2nc3c4ccccc4c(NCCCN(C)C)nn3c(=O)c2c1C
active: [2] -17.8% | [7] 9.72% | [9] -39% | [10] -87.5%
inactive: [1] 17.1% | [3] 54.3% | [4] 81.6% | [5] 55.8% | [6] 50.9% | [8] 44.3%

C(=C1c2ccccc2-c2ccccc21)c1ccncc1
inactive: [1] 26.9% | [4] 45.1% | [5] 27.8% | [6] 58.6% | [7] 46.6% | [8] 30.8% | [9] 39.5% | [10] 68.8%
active: [2] 8.42% | [3] -5.86%

COc1cnc2c(c1)C(=O)c1c-2n(CCCNC2=NCCS2)c(=O)c2cc(F)ccc12
inactive: [1] 43.3% | [2] 22.2% | [3] 33.1% | [4] 54.6% | [5] 12.1% | [6] 36.9% | [8] 17.4% | [10] 79.2%
active: [7] 0.102% | [9] -73.8%

Cc1nn(-c2nc3ccccc3s2)c(C)c1Oc1ccccc1O
inactive: [1] 29.4% | [2] 50.1% | [3] 78.7% | [4] 80% | [5] 33.9% | [6] 67% | [7] 54.6% | [8] 39% | [9] 30.1% | [10] 22.1%

Cc1cccc2nnc(-c3ccccc3)n12
inactive: [1] 101% | [2] 106% | [3] 107% | [4] 97.1% | [5] 108% | [6] 104% | [7] 110% | [8] 99.6% | [9] 99.4% | [10] 112%

CCCCN1c2nc3ccccc3cc2Sc2cc3ccccc3nc21
inactive: [1] 94.9% | [2] 95.2% | [3] 107% | [4] 107% | [5] 109% | [6] 78.6% | [7] 82.1% | [8] 91.7% | [9] 103% | [10] 116%

COC(=O)c1c(NC(=O)CSc2nnnn2-c2ccc(OC)cc2)sc(C)c1C
inactive: [1] 101% | [2] 107% | [3] 79.4% | [4] 102% | [5] 99.6% | [6] 85% | [7] 115% | [8] 74.8% | [9] 91.2% | [10] 108%

c1ccc(-c2oc(-c3ccccc3)c3ccccc23)cc1
inactive: [1] 108% | [2] 118% | [3] 110% | [4] 105% | [5] 98.9% | [6] 82.8% | [7] 104% | [8] 98.6% | [9] 88.5% | [10] 125%

COc1cccc(C=Nc2cc(C(C)C)c(O)cc2C)c1O
inactive: [1] 96% | [2] 103% | [3] 88.3% | [4] 93.2% | [5] 96% | [6] 92.8% | [7] 104% | [8] 91.9% | [9] 94.8% | [10] 116%

COc1cc(/C=N/OC(=O)Nc2ccccc2)cc(OC)c1OC
inactive: [1] 112% | [2] 104% | [3] 85.2% | [4] 105% | [5] 107% | [6] 91.1% | [7] 102% | [8] 90.5% | [9] 90.6% | [10] 104%

NC(=N\N=C/Cc1ccccc1)/C(N)=N\N=C\Cc1ccccc1
inactive: [1] 94.9% | [2] 120% | [3] 98.5% | [4] 96.6% | [5] 106% | [6] 101% | [7] 107% | [8] 96.1% | [9] 96.8% | [10] 120%

O=C1c2cccc3c([N+](=O)[O-])ccc(c23)C(=O)N1CCCCl
active: [1] -82.6% [100 µM] | [2] -63.2% [100 µM] | [3] -98.6% [100 µM] | [4] -97.8% [100 µM] | [5] -97.4% [100 µM] | [6] -90.8% [100 µM] | [7] -95.6% [100 µM] | [8] -96.3% [100 µM] | [9] -85.5% [100 µM] | [10] -97.3% [100 µM]

Cc1ccc2nc3c(n2c1)C(=O)C(=O)c1ccccc1-3
active: [1] -70.1% | [2] -39.1% | [3] -70.2% | [4] -77.7% | [5] -86% | [6] -24.5% | [7] -95.9% | [8] -89% | [9] -72% | [10] -86.4%

Nc1ncnc2c1CN(Cc1ccccc1)CC2
inactive: [1] 107% | [2] 104% | [3] 89% | [4] 104% | [5] 101% | [6] 93.9% | [7] 109% | [8] 107% | [9] 91.4% | [10] 109%

CC1CC=CCC1C1OCC(C)(C)CO1 (stereo not given)
inactive: [1] 97.9% | [2] 109% | [3] 90% | [4] 102% | [5] 92.9% | [6] 94.9% | [7] 104% | [8] 102% | [9] 69.9% | [10] 105%

CCCCCCC(CC#N)(CCC)CCCC (stereo not given)
inactive: [1] 108% | [2] 111% | [3] 88.7% | [4] 100% | [5] 104% | [6] 92.2% | [7] 105% | [8] 101% | [9] 89.8% | [10] 104%

N#Cc1c(NC(=O)c2ccco2)[n+]([O-])c2cc(Cl)c(Cl)cc2[n+]1[O-]
inactive: [1] 111% | [2] 103% | [3] 103% | [4] 111% | [5] 102% | [6] 125% | [7] 94.8% | [8] 85.2% | [9] 90.5% | [10] 104%

Cc1cc(-c2ccccc2)cc(C)n1
inactive: [1] 105% | [2] 99% | [3] 86.1% | [4] 99.4% | [5] 103% | [6] 96.6% | [7] 106% | [8] 103% | [9] 96.9% | [10] 107%

Nc1ccc2c(c1)C(=O)c1cc(Cl)c(Cl)cc1-2
inactive: [1] 103% | [2] 104% | [3] 68.7% | [4] 96.6% | [5] 90.4% | [6] 74.9% | [7] 98% | [8] 77.9% | [9] 86% | [10] 122%

C=CCNC(=O)/C(=C/c1cccc([N+](=O)[O-])c1)NC(=O)c1ccccc1
inactive: [1] 87.5% | [2] 113% | [3] 87.5% | [4] 91.2% | [5] 96.8% | [6] 94.7% | [7] 97.9% | [8] 95.3% | [9] 93.4% | [10] 119%

CCSc1nc(-c2ccc(F)cc2)c(C#N)c(=O)[nH]1
inactive: [1] 104% | [2] 106% | [3] 93.5% | [4] 107% | [5] 107% | [6] 127% | [7] 101% | [8] 97.5% | [9] 95.4% | [10] 108%

CC(NC(=O)Oc1cccc2ccccc12)c1ccccc1 (stereo not given)
inactive: [1] 100% | [2] 104% | [3] 87.4% | [4] 105% | [5] 90.7% | [6] 84.9% | [7] 97% | [8] 89.2% | [9] 87.2% | [10] 110%

COc1ccc(CNC(=O)c2c(C)n([O-])c3ccc(OC)cc3[n+]2=O)cc1
inactive: [1] 103% | [2] 93.2% | [3] 99.1% | [4] 97.8% | [5] 96.3% | [6] 80.5% | [7] 95% | [8] 94.9% | [9] 101% | [10] 108%

O=C(CC(C(=O)c1ccccc1)N1CCN(Cc2ccccc2)CC1)c1ccccc1 (stereo not given)
inactive: [1] 57% | [2] 54.7% | [3] 91.7% | [4] 99.4% | [5] 74.9% | [6] 93.8% | [7] 103% | [8] 101% | [9] 73.4% | [10] 112%
